Measurements taken from the supplement of paper PMC7156485.

Tested on: TDF
Test: H1.0 immunofluorescence intensity relative to DMSO (% of DMSO); higher = stronger H1.0 induction, active = 120 or more
Details: concentration: 10 µM; 24 h
Outline: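 Cell number or H1.0 nuclear intensity appears as percent of the plate control, based on the median of replicates. Measurements came from HCC1569 and TDF cells exposed in triplicate to compounds at 10 µM for 24 h at 37 °C, then imaged in six fields per well at ×10. Positional effects were smoothed out of HCC1569 values.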
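Note: TDF is a line of transformed human dermal fibroblasts of mesenchymal origin.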

SMILES	H1.0 immunofluorescence intensity
COc1ncnc(NS(=O)(=O)c2ccc(N)cc2)c1OC [Sulfadoxine]	91.9 (inactive)
COC(=O)[C@@H](N)Cc1ccc(O)c(O)c1.Cl [L-3,4-Dihydroxyphenylalanine methyl ester hydrochloride]	94.8 (inactive)
CN(CC=CC#CC(C)(C)C)Cc1cccc2ccccc12 [Terbinafine]	99.6 (inactive)
O=c1cc(N2CCOCC2)oc2c(-c3ccccc3)cccc12	88 (inactive)
CCCCCCCCCCCCCCCCCCOCC(COP(=O)([O-])OCC[N+](C)(C)C)OC (stereo unspecified) [1-Octadecyl-2-methylglycero-3 PC]	96.6 (inactive)
CCCCCCCC/C=C\CCCCCCCC(N)=O [(9Z)-9-octadecenamide]	102 (inactive)
CCC12CCCN3CCc4c(n(c5ccccc45)C(O)(C(=O)OC)C1)C32 (stereo unspecified) [Vincamine]	102 (inactive)
Nc1nc(=O)c2ncn(COCCO)c2[nH]1 [Acyclovir]	90.2 (inactive)
COc1cc(NC(C)CCCN)c2ncccc2c1 (stereo unspecified) [Primaquine]	96.2 (inactive)
O=C1CC(=O)c2c(Cl)c(Cl)c(Cl)c(Cl)c21 [4,5,6,7-tetrachloro-1H-indene-1,3(2H)-dione]	117 (inactive)
O=c1cc(N2CCOCC2)oc2c1ccc1ccccc12 [NU 7026 - 2-(4-Morpholinyl)-4H-naphthol[1,2-b]pyran-4-one]	94 (inactive)
NNC(=O)c1ccncc1 [Isoniazid]	89.6 (inactive)
COc1cc2ncn(-c3cc(OCc4ccc(S(C)(=O)=O)cc4)c(C(N)=O)s3)c2cc1OC [Polo-like Kinase Inhibitor I]	92.8 (inactive)
O=c1cc(-c2ccc(O)cc2)oc2cc(OC3OC(CO)C(O)C(O)C3O)cc(O)c12 (stereo unspecified) [Apigenin-7-glucoside]	93.7 (inactive)
CCN(CC)C(=O)c1ccc(Nc2nc(OCC3CCCCC3)c3[nH]cnc3n2)cc1 [Cdk2 Inhibitor IV,                 NU6140]	98.1 (inactive)
COC(=O)C1=C(C)NC(C)=C([N+](=O)[O-])C1c1ccccc1C(F)(F)F (racemic)	92.2 (inactive)

SMILES	H1.0 immunofluorescence intensity
CC1=C(C)C(=O)C(CCCCC#CCCCC#CCO)=C(C)C1=O [Docebenone]	103 (inactive)
CN(C)c1nc(N)c(C(=O)N=C(N)N)nc1Cl.Cl [5-(N,N-Dimethyl)amiloride hydrochloride]	96.1 (inactive)
Cc1cnc(-c2cnc(NCCNc3ccc(C#N)cn3)nc2-c2ccc(Cl)cc2Cl)[nH]1	114 (inactive)
CC(C)(CCCCCCCCCCC(C)(C)CC(=O)O)CC(=O)O [3,3,14,14-tetramethylhexadecanedioic acid]	96.6 (inactive)
CC(=O)NCCc1ccc(O)c(O)c1 [N-Acetyldopamine monohydrate]	96.7 (inactive)
N#CC(=Cc1ccc(O)cc1)C(N)=C(C#N)C#N	95.4 (inactive)
Cl.Oc1ccc(C2CNCCc3c2cc(O)c(O)c3Cl)cc1 (stereo unspecified) [Fenoldopam.HCl]	97 (inactive)
CCCCCCCCC=CCCCCCCCC(N)=O [9,10-Octadecenoamide]	94.7 (inactive)
COc1c2ccoc2cc2oc(C)cc(=O)c12 [Visnagin]	94.7 (inactive)
O=c1ccc2ccc(O)c(O)c2o1 [7,8-dihydroxy-2H-chromen-2-one]	96.2 (inactive)
COc1ccc(/C=C\c2cc(OC)c(OC)c(OC)c2)cc1O [2-methoxy-5-[(Z)-2-(3,4,5-trimethoxyphenyl)ethenyl]phenol]	179 (active)
CCN(CC)CCOC(=O)C1(C2CCCCC2)CCCCC1.Cl [Dicyclomine hydrochloride]	99.8 (inactive)
CCn1cc(C(=O)O)c(=O)c2ccc(C)nc21 [Nalidixic acid]	91.1 (inactive)
Cc1scc2c1N(C(=O)CN1CCN(C)CC1)c1ccccc1NC2=O.Cl.Cl [Telenzepine.2HCl]	96.6 (inactive)
OCC1OC(n2cnc3c(Nc4ccccc4)ncnc32)C(O)C1O (stereo unspecified) [N6-Phenyladenosine]	86.1 (inactive)
